Measurements taken from PubChem BioAssay AID540333 (Southern Research Specialized Biocontainment Screening …, 2011).
Out of some 10,000 compounds screened, about 320 (3.2%) were called active. Rule as the data show it: active = CPE inhibition mostly above about 9.1% (no sharp cut-off); inactive = mostly below about 7.2%. The list comes from a sample in which actives are over-represented; it also holds similar structures and randomly drawn compounds.

assay: antivirals protecting cells from dengue CPE – CPE readout, HTS (AID 540333); details: Dengue virus CPE inhibition in host cells, at 20 µM; stronger effect = higher value

SMILES | CPE inhibition
CC1(C(=O)NCCc2c[nH]c3ccccc23)C=CCN1C(=O)c1ccccc1 (stereo not drawn) | 1.21% (inactive)
COC(=O)c1c(NC(=O)CN2CCC3(O)CCCCC3C2c2cc(OC)ccc2OC)sc(C)c1C (stereo not drawn) | 11.8% (active)
CCN1C(=O)[C@@H]2[C@@H](c3ccc(-c4ccc(OC)cc4)cc3)N3CCC[C@@]3(C(=O)OC)[C@@H]2C1=O | 0.355% (inactive)
COc1ccc(NC(=O)CCC2CCCCC2)cc1S(=O)(=O)N1CCCCC1 | 11.6% (active)
COc1ccc([C@H]2CC(=O)C=C(c3cc(C(F)(F)F)cc(C(F)(F)F)c3)C2)cc1 | inactive
CC1=CC(C)(C)N(C(=O)CSc2nnc(N)s2)c2ccccc21 | 0.04% (inactive)
Cc1ccc(NC(=O)CSC2=NCCN2)cc1 | 0.905% (inactive)
O=C(Oc1ccccc1N1C(=O)C2CC=CCC2C1=O)c1ccc(Br)cc1 (stereo not drawn) | 0.075% (inactive)
CC(C)CNC(=S)N1CCN(C(c2ccccc2)c2ccccc2)CC1 | 27.6% (active)
O=C(Nc1cccc2nsnc12)c1cccnc1Cl | inactive
O=C(O)c1ccc(NC(CSCc2ccccc2F)C(=O)O)c([N+](=O)[O-])c1 (stereo not drawn) | inactive
CC(=O)NS(=O)(=O)c1ccc(NC(=O)C2c3ccccc3Oc3ccccc32)cc1 | inactive
O=C(CCC(=O)N1CCN(S(=O)(=O)c2ccc(Cl)cc2)CC1)Nc1ccc2ccccc2c1 | 11% (active)
O=C(NCc1nnc(SCc2ccc(F)cc2)n1-c1ccc(F)cc1)C12CC3CC(CC(C3)C1)C2 | 9.94% (active)
CCOC(=O)CCCNC(=O)COC(=O)[C@@H]1CCCN1S(=O)(=O)c1ccc(Cl)cc1 | inactive
COc1ccc(-c2nn(-c3ccccc3)cc2/C=C(/C#N)C(N)=O)cc1[N+](=O)[O-] | inactive
O=C1NC(c2ccc(-c3ccccc3[N+](=O)[O-])o2)C(C(=O)c2ccc(Cl)cc2)C(O)(C(F)(F)F)N1 (stereo not drawn) | 30.5% (active)
COc1cc(C(=O)NCC(c2ccco2)N(C)C)cc(OC)c1OC (stereo not drawn) | 0.055% (inactive)
COc1ccc(/C=C/c2nnc(NC(=O)CSc3ccc(Cl)cc3)s2)cc1 | 12.2% (active)
CC(C)(C)c1nnc(N/N=C/c2ccccc2)n(N)c1=O | 2.69% (inactive)
O=C(C1=NN[C@@H]2C(=O)N(c3cccc(C(F)(F)F)c3)C(=O)[C@H]12)C(c1ccccc1)c1ccccc1 | 0.31% (inactive)
Cc1ccc(NC(=O)C(OC(=O)c2ccc(F)cc2)c2ccccc2)cc1Cl (stereo not drawn) | 1.61% (inactive)
COc1cccc(SCc2noc(C(=O)NCCC(C)C)c2C(=O)NCCC(C)C)c1 | 23% (active)
COC(=O)N1[C@H](C)C=C[C@]1(Cc1ccccc1)C(=O)NCCCNc1ncc(C(F)(F)F)cc1Cl | 9.39% (active)

SMILES | CPE inhibition
Cc1ccc(NC(=O)CSc2ncnc3ccccc23)cc1S(=O)(=O)N1CCCCC1 | 2.42% (inactive)
Cc1cc(C)nc(Sc2ccc([N+](=O)[O-])cc2[N+](=O)[O-])n1 | 14.6% (active)
CC(=O)NC(Cc1ccccc1)C(=O)OCC(=O)c1ccc(Br)cc1 (stereo not drawn) | inactive
COc1ccc(C)cc1NC(=O)c1cc2c(s1)CCC2 | inactive
CCc1nc2c(c(=O)c3ccccc3n2C)c(=O)n1C1CCCCCC1 | 13.5% (active)
Cc1nn(-c2ccccc2)c(N2CCCC2)c1/C=N/NC(=O)c1cc(-c2ccccc2)nc2ccccc12 | 2.99% (inactive)
COc1ccc(N=C2SC(CC(=O)Nc3ccccc3F)C(=O)N2Cc2ccco2)cc1 (stereo not drawn) | 0.295% (inactive)
Nn1cnc2c(c1=O)C1(CCCCC1)Cc1ccccc1-2 | 0.27% (inactive)
COc1cc(/C=C/C(=O)Nc2nnc(CC(C)C)s2)cc(OC)c1OC | 1.95% (inactive)
COc1ccc(NC(=S)N2CCN(C(c3ccccc3)c3ccccc3)CC2)cc1OC | 2.59% (inactive)
CC(C(=O)NCC1CCCCC1)N1CCN(S(=O)(=O)/C=C/c2ccccc2)CC1 (stereo not drawn) | 0.61% (inactive)
CN(C)c1ccc(NS(=O)(=O)c2ccc(Cl)cc2)cc1 | 0.45% (inactive)
CCOC(=O)CN1C(=O)N[C@@H](c2ccccc2)[C@@H](C(=O)OC)[C@H]1C | 0.065% (inactive)
CCOc1cccc(OCCOCCN(C)C)c1 | inactive
Cc1ccc(NC(=O)CNc2ccc(Cl)cc2F)cc1 | 0.58% (inactive)
CC(C)(C)N1C(=O)[C@H]2[C@@H](c3ccc(Br)cc3)N3C(=O)N(c4ccccc4)C(=O)[C@@]3(C)[C@H]2C1=O | 2.17% (inactive)
O=C(CSc1nnc(-c2ccncc2)o1)NCc1ccccc1Cl | inactive
CC(C)(Oc1ccc(Cl)cc1)C(=O)N(Cc1ccccc1)c1ccccn1 | 11% (active)
O=C(OC(c1ccccc1)c1nccc2ccccc12)c1cc([N+](=O)[O-])cc([N+](=O)[O-])c1 (stereo not drawn) | 0.39% (inactive)
Cc1ccc(/C=C2\SC(=S)N(CCC(=O)NNS(=O)(=O)c3ccc(C)cc3)C2=O)cc1 | 0.18% (inactive)
Cc1cccc(Nc2nnc(SCC(=O)NC3CCCc4ccccc43)s2)c1C (stereo not drawn) | 14.5% (active)
O=C(CNC1=NCCC1)c1ccc(Cl)cc1 | 0.59% (inactive)
Cc1ccc(C(=O)Nc2nnc(SCC(=O)N3CCCc4ccccc43)s2)cc1 | 0.06% (inactive)
O=C(NCCc1nc2ccccc2[nH]1)c1ccc(Cl)c([N+](=O)[O-])c1 | 0.05% (inactive)

SMILES | CPE inhibition
Clc1ccc(-n2nnnc2CN2CCOCC2)cc1Cl | 0.27% (inactive)
CCOc1ccc(/C=C/C(=O)Nc2ccccc2C(F)(F)F)cc1 | inactive
CCc1cccc(CC)c1NC(=O)C1CN(S(=O)(=O)c2ccccc2)CCN1S(=O)(=O)c1ccccc1 (stereo not drawn) | 1.21% (inactive)
Cc1cc(C)c2[nH]c(=O)c(CN(Cc3cccs3)C(=S)NCc3ccco3)cc2c1 | 4.37% (inactive)
O=C1CSC(=S)N1N=C1CCCCCC1 | inactive
C/C(=N\NC(=O)c1cccc(S(=O)(=O)Nc2ccccc2Cl)c1)c1ccco1 | inactive
Cc1cccc(-n2c(C)cc(/C=C3\C(=N)N4N=C(CC(C)C)SC4=NC3=O)c2C)c1 | 0.575% (inactive)
CCn1ncc(/C=C/C(=O)C2CC2)c1C | 2.21% (inactive)
Fc1ccc(CSc2ncnc3scc(-c4ccccc4)c23)cc1 | 1.17% (inactive)
Cc1nn(-c2ccccc2)c(N2CCCC2)c1/C=N/NC(=S)Nc1ccccc1F | 13.2% (active)
CCn1cc(CNC(=O)c2cccc([N+](=O)[O-])c2)c(C)n1 | 0.4% (inactive)
Cc1ccc(NC(=O)CC(C(=O)O)c2ccccc2)cc1 (stereo not drawn) | inactive
CC(=O)c1ccc(NC(=O)CN2C(=O)/C(=C/C(C)=C/c3ccccc3)SC2=S)cc1 | 0.22% (inactive)
Nc1c(C(=O)c2ccc(Cl)cc2)sc2nc3c(cc12)CCC3 | 7.59% (inactive)
CCOC(=O)C1=NNC2(c3ccc(Cl)cc3)C(=O)N(c3ccc(C)cc3)C(=O)C12 (stereo not drawn) | inactive
Cc1c(Cl)cccc1NC(=O)COC(=O)c1c2c(nc3ccccc13)CCN(Cc1ccccc1)C2 | 0.23% (inactive)
CCN(CC)c1ccc(/C=N/NC(=S)NCc2ccccc2)c(O)c1 | inactive
Cc1ccc(Nc2ccc(C(=O)NCCc3ccccc3)cn2)cc1 | 0.525% (inactive)
CC(=O)c1ccc(N(C(=O)Cn2nnc(-c3ccccc3)n2)C(C(=O)NC2CCCCC2)c2ccccn2)cc1 (stereo not drawn) | 4.29% (inactive)
Cn1cc([N+](=O)[O-])c(C(=O)N/N=C/c2ccc([N+](=O)[O-])cc2)n1 | 0.11% (inactive)
O=C(Nc1ccn(-c2ccccc2)n1)c1ccc(Cl)cc1 | 0.155% (inactive)
COc1cc(OC)cc(-c2c(C#Cc3ccsc3)c3cc(-c4cccc5[nH]ccc45)ccc3n2C)c1 | 6.79% (inactive)
Cc1cccc([C@@H]2[C@@H]3C(=O)N(Cc4ccccc4)C(=O)[C@@H]3[C@]3(Cc4ccccc4)C(=O)N(c4ccccc4)C(=O)N23)c1 | 0.915% (inactive)
Cc1ccc(S(=O)(=O)Nc2ccc(-c3nnc(SCc4ccccc4Cl)o3)cc2)cc1 | 17.2% (active)

SMILES | CPE inhibition
CC(=O)O[C@H]1CC[C@@]2(C)[C@@H](CC[C@H]3[C@@H]4CC[C@H](C(C)O)[C@@]4(C)CC(=O)[C@@H]32)C1 (stereo partly drawn) | inactive
COC(=O)c1c(NC(=O)CN2CCC3(O)CCCCC3C2c2ccccc2OC)sc(C)c1C (stereo not drawn) | 2.39% (inactive)
COc1ccc2c(c1)[C@H]1[C@H](CO2)[C@H](c2ccccc2)[C@]2(C)C(=O)Nc3cc(Cl)ccc3C(=O)N12 | 11% (inactive)
Cc1cccc(NC(=S)N2CCCCCC2)c1 | 0.335% (inactive)
O=C(COC(=O)c1ccccc1C(=O)c1ccc(Cl)cc1)NCCc1ccccc1 | 5.59% (inactive)
CCOC(=O)c1c(C(F)(F)F)cc(-c2ccc(F)cc2)nc1C | inactive
O=C(COC(=O)Cc1ccsc1)NC(c1ccccc1)c1ccccc1 | inactive
S=C(NCCc1ccccc1)NC1CC1 | inactive
CCOC(=O)c1ccc(-n2c(C)ccc2C)cc1 | 0.33% (inactive)
COc1ccc(C2OCC3(CO2)SC(=O)NC3=O)cc1 (stereo not drawn) | 0.47% (inactive)
CCOC(=O)CSc1ncnc2c1c(-c1ccccc1)cn2-c1ccc(OC)cc1 | 2.07% (inactive)
Cc1ccc(NC(=O)c2cnccn2)cc1S(=O)(=O)N(C)C | 1.06% (inactive)
COc1ccc(C(=O)NCc2nnc(SCC(=O)N3CCc4ccccc43)n2Cc2ccccc2)cc1 | inactive
Cc1cc(C(=O)N2CCN(c3ccc([N+](=O)[O-])cc3)CC2)no1 | inactive
COc1ccc(NCc2ccc([N+](=O)[O-])s2)c(OC)c1 | 11.8% (active)
CC(C)(C)c1ccc(C(=O)N2CCC(=O)N(C(CO)Cc3ccccc3)CC2)cc1 (stereo not drawn) | inactive
COCCCNC(=S)NC1CCCCC1 | inactive
CCOC(=O)C(=CNc1cc(C)ccn1)C(=O)OCC | inactive
COc1ccc(C(=O)NC(=S)N(CCC(C)C)c2c(N)n(Cc3ccccc3)c(=O)[nH]c2=O)cc1 | 0.675% (inactive)
COc1ccc2oc(=O)c(/C(C)=N/Nc3nc(-c4cc(C)ccc4C)cs3)cc2c1 | inactive
CON1C(=O)C(=O)N(OC)C2CCCCCC21 (stereo not drawn) | 0.76% (inactive)
